# Dicer inh: inhibitors of Dicer pre-microRNA processing, primary screen, biochemical, cat-ELCCA, chemiluminescence | Endoribonuclease Dicer (Homo sapiens), Q9UPY3 | cat-ELCCA pre-miR-21 Dicer processing; hits give high values | z-score at 25 µM | hit rate 6% among 47,000; in the data active = z-score above about 3, passing the limit was not always enough;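 also: plate controls were vehicle for no effect and no enzyme for full effect; higher signal means more uncleaved substrate so more Dicer inhibition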
# Target sequence (Q9UPY3 whole entry, looked up): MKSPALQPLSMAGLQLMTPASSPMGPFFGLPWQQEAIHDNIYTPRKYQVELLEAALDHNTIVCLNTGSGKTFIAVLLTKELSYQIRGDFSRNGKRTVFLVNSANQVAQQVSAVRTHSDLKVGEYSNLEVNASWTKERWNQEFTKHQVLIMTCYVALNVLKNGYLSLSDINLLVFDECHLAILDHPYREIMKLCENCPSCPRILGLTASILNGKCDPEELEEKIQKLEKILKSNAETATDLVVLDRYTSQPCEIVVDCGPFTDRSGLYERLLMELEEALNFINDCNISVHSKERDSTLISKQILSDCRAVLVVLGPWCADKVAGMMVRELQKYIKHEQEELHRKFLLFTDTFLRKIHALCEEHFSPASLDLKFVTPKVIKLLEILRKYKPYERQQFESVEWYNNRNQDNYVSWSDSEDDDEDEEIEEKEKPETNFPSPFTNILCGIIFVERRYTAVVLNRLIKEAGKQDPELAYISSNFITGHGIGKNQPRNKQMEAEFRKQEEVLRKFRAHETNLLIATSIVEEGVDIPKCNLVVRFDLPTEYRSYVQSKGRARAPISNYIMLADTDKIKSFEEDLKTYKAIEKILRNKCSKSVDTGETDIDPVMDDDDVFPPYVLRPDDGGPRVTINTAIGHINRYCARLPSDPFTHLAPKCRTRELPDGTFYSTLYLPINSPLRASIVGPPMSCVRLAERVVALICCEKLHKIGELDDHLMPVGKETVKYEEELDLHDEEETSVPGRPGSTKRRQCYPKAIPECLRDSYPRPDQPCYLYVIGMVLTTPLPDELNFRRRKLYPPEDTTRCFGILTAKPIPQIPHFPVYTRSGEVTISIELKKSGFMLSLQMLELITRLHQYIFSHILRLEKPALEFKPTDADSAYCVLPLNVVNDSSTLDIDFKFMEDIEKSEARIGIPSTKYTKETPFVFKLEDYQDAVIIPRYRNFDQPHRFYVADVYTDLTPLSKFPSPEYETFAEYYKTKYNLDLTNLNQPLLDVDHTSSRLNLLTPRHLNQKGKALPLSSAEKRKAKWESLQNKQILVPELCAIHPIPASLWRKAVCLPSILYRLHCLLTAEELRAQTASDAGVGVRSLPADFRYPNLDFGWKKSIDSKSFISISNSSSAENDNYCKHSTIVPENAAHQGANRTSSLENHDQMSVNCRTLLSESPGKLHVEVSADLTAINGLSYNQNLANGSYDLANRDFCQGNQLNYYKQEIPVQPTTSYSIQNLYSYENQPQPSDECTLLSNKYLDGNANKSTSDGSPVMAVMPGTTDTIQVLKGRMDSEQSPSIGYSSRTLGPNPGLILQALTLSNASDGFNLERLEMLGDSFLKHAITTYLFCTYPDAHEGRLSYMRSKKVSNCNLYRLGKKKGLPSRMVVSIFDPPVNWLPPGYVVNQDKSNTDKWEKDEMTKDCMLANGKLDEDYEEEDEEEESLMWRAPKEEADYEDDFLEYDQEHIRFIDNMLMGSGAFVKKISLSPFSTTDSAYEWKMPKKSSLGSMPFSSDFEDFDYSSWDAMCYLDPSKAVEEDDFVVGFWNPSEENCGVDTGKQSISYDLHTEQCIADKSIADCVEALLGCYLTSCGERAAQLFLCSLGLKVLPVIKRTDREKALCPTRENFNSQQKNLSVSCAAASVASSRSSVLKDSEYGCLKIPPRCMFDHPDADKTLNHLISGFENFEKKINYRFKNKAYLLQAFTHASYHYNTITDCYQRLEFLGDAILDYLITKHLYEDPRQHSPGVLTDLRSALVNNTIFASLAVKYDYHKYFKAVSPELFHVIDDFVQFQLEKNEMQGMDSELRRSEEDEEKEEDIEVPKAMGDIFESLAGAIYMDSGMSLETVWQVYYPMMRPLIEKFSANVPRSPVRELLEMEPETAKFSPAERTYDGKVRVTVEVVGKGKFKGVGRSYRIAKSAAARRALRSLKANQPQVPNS
# * hit, by the source's call. Only a selection was taken, and hits are over-represented in it overall.
SMILES,Dicer inh
O=C(Nc1ccccc1)c1ccc2ccccc2c1O,0.47
O=S(=O)(NCc1ccc(-c2cccs2)s1)c1ccc(N2CCOCC2)nc1,-0.75
CNc1ccc([N+](=O)[O-])cc1C(F)(F)F,0.56
O=C(O)c1ccc(Nc2nc(N3CCOCC3)ccc2[N+](=O)[O-])cc1,1.2
Cc1cc(C)nc(NC(=O)CN2C(=O)C3CCCCC3C2=O)n1 (stereo not drawn),1.6
CN(C(=O)Cn1nc(C(F)(F)F)c2c1CCCC2)c1ccccc1,3.8*
CCOc1ccc(S(=O)(=O)N2CCSC2c2cc(OC)ccc2OC)cc1 (stereo not drawn),4.8*
O=C1CC(Nc2ccc(N3CCOCC3)cc2)C(=O)N1c1ccccc1F (stereo not drawn),2.8
CSc1ccccc1NC(=O)c1sc2ccccc2c1Cl,-1.2
COc1c(Cl)cc(Cl)c(OC)c1C(=O)NC(=O)Nc1c(C)cc(Br)cc1C,-1.9
CC(=O)Oc1ccc2nc(-c3ccco3)oc(=O)c2c1,2.6
Cc1cc(C)nc(NS(=O)(=O)c2ccc(NC(=O)CCCC(=O)O)cc2)n1,2.2
O=C1c2cccnc2C(=O)N1c1ccc(-c2nc3cc(Cl)ccc3o2)cc1,-1.6
CCN(C(=O)c1cnc(OC)cc1C(F)(F)F)c1ccc(Cl)cc1Cl,-1.3
O=C(CC1(O)C(=O)N(CCc2ccccc2)c2ccc(Br)cc21)c1ccc2c(c1)OCO2 (stereo not drawn),4.1*
C=CCOc1ccc(C2c3c(oc4ccc(C)cc4c3=O)C(=O)N2Cc2ccc3c(c2)OCO3)cc1 (stereo not drawn),0.21
CCC(C)N/C=C(\C#N)S(=O)(=O)c1ccc(Br)cc1 (stereo not drawn),-0.36
CCc1n(CC(O)COCC2CC=CCC2)c2ccccc2[n+]1C (stereo not drawn),0.61
COc1ccc(OC)c(S(=O)(=O)Nc2ccc(-c3ncon3)cc2)c1,-0.11
O=[N+]([O-])c1cccnc1Sc1nc2cccnc2s1,-0.85
C1CN(c2nsnc2OCCOc2nsnc2N2CCOCC2)CCO1,-0.25
N[C@@H]1CCCCN(c2c(F)cc3c(=O)c(C(=O)O)cn(C4CC4)c3c2Cl)C1,0.27
c1cc2cc(C3=NCCN3)ccc2cc1C1=NCCN1,1.7
CCc1cc2c(=O)c(-c3nc4ccccc4n3C)coc2c(CN(C)C)c1O,3.4*
CCN(CC)c1ccc(/C=C/c2noc(-c3ccccc3O)n2)cc1,0.97
SMILES,Dicer inh
CCOc1nc2c(c(-c3ccc(OC)cc3)c1C#N)Cc1ccccc1-2,-1.6
CC(C)Nc1nc(-c2ccccc2Cl)nc2ccccc12,1.7
Cc1ccc(-n2c(=O)[nH]c3sc(-c4ccccc4)cc3c2=O)cc1,3.2*
Nc1ncnc2c1nc(N/N=C/c1ccnc3ccccc13)n2[C@H]1O[C@@H](CO)[C@H](O)[C@@H]1O,-2
CCCOC(=O)C1=C(C)NC2=C(C(=O)CC(c3ccccc3)C2)C1c1ccc2c(c1)OCO2 (stereo not drawn),0.88
O=C(CSc1nc2ccccc2nc1N1CCCC1)Nc1ccc(F)cc1,1.1
Cc1csc2nc(CN3CCOCC3)[nH]c(=O)c12,-0.93
O=C1CC(c2cccc(Br)c2)Nc2ccc3ccccc3c21 (stereo not drawn),3.4*
CC(C)Cc1nc(SCC(=O)c2ccccc2)n[nH]1,-0.18
Cc1ccc(C)n1CCN1CCN(S(=O)(=O)c2cc(Br)c(Br)s2)CC1,1.6
O=C(Nc1ccc(Cl)cc1)N1CCOC1c1cccs1 (stereo not drawn),4.2*
CN(C)C(=O)COc1ccc2ccccc2c1,-0.66
COc1ccc(-n2ccsc2=S)cc1,4.7*
O=C(NCC1CCCO1)c1nn2c(C(F)(F)F)c3c(nc2c1Cl)-c1ccccc1CC3 (stereo not drawn),2.9
Cc1[nH]nc(NC2=CC(=O)CC(C)(C)C2)c1-c1ccc(Cl)cc1,0.05
CC1=NN(c2ccccc2)C(=O)/C1=C1/SC(C(=O)c2ccccc2)=NN1c1ccc(Cl)cc1,-1.2
c1ccc(C2=NNC(c3ccccc3)=NN2)cc1,-8
Cc1noc(C)c1NC(=O)NC1CCCc2ccccc21 (stereo not drawn),-0.44
N#Cc1c(-c2ccc(Cl)c(Cl)c2)cc(-c2ccc(Cl)cc2)[nH]c1=O,2.1
Cc1nn2c(-c3cccc(NS(=O)(=O)c4ccc(Cl)cc4)c3)nnc2c2ccccc12,2.5
COc1ccc(NC(=O)N=S2CCN(S(=O)(=O)c3ccc(Cl)cc3)CC2)cc1,-0.71
O=C(NCc1cccnc1)c1nn2c(C(F)(F)F)cc(-c3ccc(F)cc3)nc2c1Cl,3.1*
COc1ccc(C(=O)CC(=O)c2cc(Cl)ccc2O)cc1OC,-0.7
CSc1sc(-c2nnc(SCC(=O)Nc3ccc(Cl)cc3)n2C)c2c1C=CCC2,1.8
CC1=C(C(=O)OCCOc2ccccc2)C(c2cccnc2)C2=C(CC(C)(C)CC2=O)N1 (stereo not drawn),3.5*
SMILES,Dicer inh
COc1ccc(-c2nnc(Nc3cccc(O)c3)c3ccccc23)cc1,3.9*
CSc1ccccc1NC(=O)Cn1nc(C(F)(F)F)c2c1CCCC2,0.25
COc1cccc(C2C(C(=O)OC(C)C)=C(C)Nc3nc4ccccc4n32)c1OC (stereo not drawn),-0.68
CC1CN(c2nc(-c3ccc(Cl)cc3)nc3ccccc23)CC(C)O1 (stereo not drawn),-0.86
Clc1ccc(C2=Nn3c(CSc4ccccc4)nnc3SC2)cc1,-0.33
CN(C)c1ccc(/C=C/C2=Nc3ccccc3C2(C)C)cc1,-1.1
Cc1ccc(C(=O)CC2(O)C(=O)N(Cc3ccccc3)c3ccc(Br)cc32)s1 (stereo not drawn),3.6*
COCCCN=C(Nc1ccc(Br)cc1C)SC,1.9
COc1ccccc1C1OC(=O)C[C@@H]1C(=O)Nc1nncs1 (stereo partly drawn),-0.66
Cc1ccc(C)c(-c2nc3ccc(N)cc3[nH]2)c1,3
Cn1cnc2c(NCc3ccco3)ncnc21,-1.5
COc1cccc(/C=N/NC(=O)c2c(C)nc3cc(C)ccn23)c1,-1.1
CC1CC(=O)Nc2ccccc2N1S(=O)(=O)c1cn(C)cn1 (stereo not drawn),-0.95
COc1cc(C2C3=C(CC(C)(C)CC3=O)Nc3[nH]c(=O)[nH]c(=O)c32)ccc1OC(C)C (stereo not drawn),-3.2
O=C(O)C1C2C=CC(O2)C1C(=O)NCc1cccc(Cl)c1 (stereo not drawn),4.4*
NC(=O)c1c(N)sc2c1CCCC2,-2.2
COc1ccc(C(=O)CSc2n[nH]c(-c3ccco3)n2)cc1,1.4
CC(C)c1ccc(N2C(=O)C3C4C=CC(CC4)C3C2=O)cc1 (stereo not drawn),3.5*
O=C(CNc1cc(C(F)(F)F)cc(C(F)(F)F)c1)c1ccc(Cl)cc1,1.2
Cc1ccc(Cl)c(OCc2nnc3n2N=C(c2ccccc2)CS3)c1,-0.87
CCCNC(=O)CN1C(=O)NC2NC(=O)NC21 (stereo not drawn),4*
O=C(O)CCC(=O)N1c2ccccc2NC2=C(C(=O)CC(c3ccccc3)C2)C1c1ccccc1F (stereo not drawn),0.23
Nc1cccc(-c2cc(C(=O)O)c3ccccc3n2)c1,-0.8
COC(=O)c1sc(-c2ccc(Cl)cc2)cc1NC(=O)C(F)(F)F,0.16
COC(=O)c1ccc(O)c(CSc2ccc(Cl)cc2)c1,1.5
